Source: PubChem
This is a sample that favours compounds with a hit; in the whole collection about 1.5% have one here.
MEX-5 binding – C. elegans MEX-5 TCR-2 RNA binding activity; Q9XUB2; MEX-5/FITC-TCR2 RNA binding, fluorescence polarization; hits give low values; activity score (negative = inhibition of binding), % at 10 µM; 300,000 tested, 0.38% active;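 active means inhibition past about -25% in most replicates, and total fluorescence under double the plate's negative control median, limit read from the data; inconclusive means replicates evenly split on the limit, or fluorescence at least double controls; inactive means too little inhibition in most replicates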
Bcl-xL primary – inhibitors of human Bcl-xL. Q07817. GST-Bcl-xL / FITC-Bim BH3 peptide fluorescence polarization. inhibition, % at 10.9 µM. 320,000 tested, 0.7% active. AID 2129;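 active means inhibition above the mean of all tested compounds plus 3 SD, cutoff set per campaign, cut at about 30% in these data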;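 further: inhibitors lower millipolarization by displacing the labeled peptide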
GLD-1 RNA inh – GLD-1-TGE RNA interaction inhibition (C. elegans) | Q17339 | purified GLD-1 + fluorescein TGE RNA, fluorescence polarization | inhibition, % at 5.96 µM | 320,000 tested, 0.44% active | AID 2280;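 active means percent inhibition above a per-plate cutoff, the plate mean of test compounds plus 3 SD, cut at about 30% in these data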
Target sequence (Q17339 whole entry, looked up): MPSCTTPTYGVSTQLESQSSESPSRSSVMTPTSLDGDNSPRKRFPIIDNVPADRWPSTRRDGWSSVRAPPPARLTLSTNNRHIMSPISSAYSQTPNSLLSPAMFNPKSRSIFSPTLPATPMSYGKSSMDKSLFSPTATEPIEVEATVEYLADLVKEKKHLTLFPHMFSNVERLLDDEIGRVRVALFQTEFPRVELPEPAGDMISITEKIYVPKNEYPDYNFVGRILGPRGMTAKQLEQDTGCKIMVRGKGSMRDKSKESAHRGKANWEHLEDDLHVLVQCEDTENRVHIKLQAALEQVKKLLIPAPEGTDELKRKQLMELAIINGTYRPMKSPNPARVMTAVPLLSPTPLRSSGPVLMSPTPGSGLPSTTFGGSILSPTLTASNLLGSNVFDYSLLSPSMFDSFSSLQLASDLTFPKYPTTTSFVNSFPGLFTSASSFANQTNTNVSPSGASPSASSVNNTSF
MCL1 BIM primary – inhibitors of human MCL1 binding to BIM-BH3 peptide; GST-MCL1 / FITC-Bim-BH3 fluorescence polarization; Q07820; 320,000 tested, 0.68% active; AID 2057; inhibition, % at 10.9 µM;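 active means inhibition above the mean inhibition of all tested compounds plus 3 SD, set per campaign, cut at about 40% in these data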;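 further: higher means more loss of mP so more displacement of Bim peptide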
EBV gp42 inh – EBV gp42 inhibition; 220,000 tested, 0.42% active; Fluorescence polarization binding assay, mP read-out; AID 1085; Q1HVG2; inhibition, % (tested at 21.74 µM); in the data active means inhibition above about 50%
E coli Lon inh – inhibits E. coli Lon protease; inhibition, % at 7.94 µM; 360,000 tested, 0.42% active; purified E. coli Lon protease, fluorescence polarization; in the data active means inhibition above about 13%, passing the limit was not always enough
Bcl-xL conf – Bcl-xL (human) inhibition, MCL1 counter-screen confirmation. shares compounds with MCL1 BIM primary. inhibition, % at 10.9 µM. AID 2166. 1,700 tested, 54% active. GST-Bcl-xL / FITC-Bim BH3 peptide FP binding;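 active means inhibition above a cutoff equal to the mean inhibition of all tested compounds plus 3 SD, cut at about 30% in these data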
MCL1 BIM confirm – confirmation of human MCL1 and BIM-BH3 interaction inhibitors; shares compounds with MCL1 BIM primary; GST-MCL1 / FITC-Bim-BH3 fluorescence polarization; inhibition, % at 10.9 µM; 1,700 tested, 61% active; AID 2168;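 active means inhibition above the average of all tested compounds plus 3 SD, cut at about 40% in these data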
GLD-1 TGE cf – confirmation of C. elegans GLD-1 TGE RNA binding inhibitors. 550 tested, 10% active. inhibition, % at 5.96 µM. shares compounds with GLD-1 RNA inh. GLD-1/FL-TGE RNA fluorescence polarization, biochemical. AID 2459;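 active means average inhibition across triplicates above the hit cutoff set in the primary screen, cut at about 32% in these data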
E coli Lon conf – E. coli Lon inhibition confirmation | shares compounds with E coli Lon inh | purified E. coli Lon, fluorescence polarization | inhibition, % at 7.94 µM | 1,400 tested, 31% active; in the data active means inhibition above about 16%
Hits are given with their value; i = inactive; ? = inconclusive; nt = no result given; + = active, no number.

SMILES	MEX-5 binding	Bcl-xL primary	GLD-1 RNA inh	MCL1 BIM primary	EBV gp42 inh	E coli Lon inh	Bcl-xL conf	MCL1 BIM confirm	E coli Lon conf	others
Cn1nc([N+](=O)[O-])c(C(C#N)c2nc3ccccc3n2C)c(Cl)c1=O (stereo unspecified)	-28	79	51	91	80	22	84	90	33
CCC(NC(=O)Cc1c(C)c2cc3c(cc2oc1=O)OC(C)(C)CC3)C(=O)O (stereo unspecified)	i	i	i	i	nt	i	nt	nt	nt
O=C(NNC(=S)NC(=O)c1ccccc1[N+](=O)[O-])c1ccccc1[N+](=O)[O-]	i	i	i	i	i	i	nt	nt	nt
CC(=O)c1c2c3c(c(Br)ccc3n(C)c1=O)C(=O)c1ccccc1-2	i	67	57	64	nt	50	42	43	21
N=C1CCC(=N)c2c1c(O)c1ccccc1c2O	i	125	107	150	69	29	119	144	44
CCCCNc1nccnc1-c1cccc(C=O)c1	nt	nt	nt	nt	nt	i	nt	nt	nt
Cc1cccc(NC(=O)CSc2nnc(-c3ccco3)c(-c3ccco3)n2)c1C	i	i	i	41	i	89	98	141	i
O=C(Cc1cccs1)Nc1nnc(CCc2ccccc2)s1	i	i	i	i	i	i	nt	nt	nt
CCCNC(=O)C1(C)CCN1C(=O)Cc1ccc(C(C)C)cc1 (stereo unspecified)	nt	nt	nt	nt	nt	i	nt	nt	nt
COc1ccc(N2CCCC2)c(NC(=O)c2ccc([N+](=O)[O-])o2)c1	i	75.9	74.2	74.8	nt	41.3	i	i	i
CCOC(=O)CNc1ccc2c(c1)OCO2	i	154	84	176	i	65	i	i	i
COc1cccc(NC(=O)N2CCCC2C(=O)NC2CCCC2)c1 (stereo unspecified)	i	i	i	i	nt	i	nt	nt	nt
Cc1nc(Cl)c2c(n1)NC1=C(O2)C(=O)CCC1	?	165.5	168.0	198.0	136.0	84.0	145.8	175.3	143.5
COc1ccc(/C=C(\C#N)C(=O)NCCc2ccccc2)cc1OCc1ccccc1	i	i	i	i	i	i	nt	nt	nt
Cc1c(N)cc(N)cc1C(=O)O	-49.5	144.6	128.2	165.7	i	61.2	67.1	44.0	i
CC(=O)Nc1ccc(Nc2ccc3c4c(cc(=O)n3C)-c3ccccc3C(=O)c24)cc1	i	61.4	i	57.3	i	32.8	61.1	69.6	51.9
Cc1cc2c(cc1C)NC(c1c(C)n(C)n(-c3ccccc3)c1=O)C1=C(CC(C)(C)CC1=O)N2 (stereo unspecified)	i	120.3	85.3	135.0	84.9	19.8	i	i	i
NC(=O)C[n+]1cccc2ccccc21	-35.9	184.7	i	+	i	57.5	101.0	123.9	40.5
Cc1ccc2c(c1)CCCN2CC(=O)N(C)c1c(N)n(Cc2ccccc2)c(=O)[nH]c1=O	nt	121.6	i	141.2	nt	146.1	132.4	147.0	i
CC(=O)c1ccc(N2CCN(C(=O)c3cc(-c4ccncc4)nc4ccc(Cl)cc34)CC2)cc1	i	i	i	i	nt	i	nt	nt	nt
Oc1ccc2nnc3c(Br)cnn3c2c1	?	174.9	144.4	+	nt	134.3	167.5	+	144.5
COc1ccccc1OCC(=O)Nc1sc2c(c1C(N)=O)CCC2	nt	nt	i	nt	nt	i	nt	nt	nt
COc1cccc2c1C(=O)c1c(O)c3c(c(O)c1C2=O)C[C@@](O)(C(=O)CO)C[C@@H]3O[C@H]1C[C@H](N)[C@H](O)[C@H](C)O1	?	+	+	+	+	+	+	+	+
c1csc(CNc2nc(Oc3ccncc3)c3sccc3n2)c1	nt	nt	nt	nt	nt	i	nt	nt	nt
COc1ccccc1NC(=O)CON=C(N)CC(=O)NC1CCCCC1	nt	i	i	i	nt	i	nt	nt	nt
